Test results reported in PubChem BioAssay AID2577 (National Center for Advancing Translational Sciences (NCATS), 2010).
A number with no mark means an inactive call. Calls come from the whole dose curve; as a rule, active = well fitted curve in the direction sought with a large enough effect; inactive = no such curve, though single readings can be large or run the other way.

What follows are molecules tested against Lysosomal alpha-glucosidase (Homo sapiens) (UniProt P10253) (assay: qHTS Assay for Inhibitors and Activators of N370S glucocerebrosidase as a Potential Chaperone Treatment of Gaucher Disease: Alpha-Glucosidase Counterscreen). Conditions: purified human alpha-glucosidase, 4MU-alpha-glucoside fluorescence.
Excerpt: NIH Chemical Genomics Center [NCGC] NIH Molecular Libraries Probe Production Centers Network [MLPCN] MLPCN Grant: MH086442-01 Assay Submitter (PI): Wei Zheng Glucocerebrosidase (GC) catalyzes the hydrolysis of beta-glucocerebroside to glucose and ceramide in lysosomes. Mutations in the glucocerebrosidase gene result in Gaucher disease, an autosomal recessive lysosomal storage disorder. Many of the mutations encountered in patients with Gaucher disease are missense alterations that may cause misfolding, decreased stability and/or mistrafficking of this lysosomal protein. […] These inhibitors include iminosugar analogs and three non-iminosugar inhibitors identified from a previous HTS of 62,000 compounds with the wild type recombinant enzyme. However, the enhancement of enzyme activity by the chaperone action of an enzyme inhibitor must be balanced against the direct inhibition of the enzyme. An enzyme activator could also function as a chaperone by binding to the enzyme and helping to correct its misfolding and mistrafficking. While activators for GC have not yet been identified, they may have better therapeutic potential than inhibitors. Therefore the discovery and development of chemical activators may provide a new strategy for the chaperone therapy. To characterize compound selectivity, selected hits from the primary screen were screened against purified alpha-glucosidase, a related sugar hydrolase. Alpha-glucosidase is responsible for hydrolysis of terminal, non-reducing 1,4-linked alpha-D-glucose residues with release of alpha-D-glucose.
NCGC Assay Protocol Summary: This is a fluorogenic enzyme assay with 4-methylumbelliferyl-alpha-D-[…] as the substrate and human alpha-glucosidase as the enzyme preparation. Upon the hydrolysis of this fluorogenic substrate, the resulting product, 1. 4-methyllumbelliferone, can be excited at 365 nm and emits at 440 nm which can be detected by a standard fluorescence plate reader. Data were normalized to the controls for basal activity (without enzyme) and 100% activity (with enzyme). The AC50 values were determined from concentration-response data modeled with the standard Hill equation. Assay buffer: 50 mM citric acid (titrated with potassium phosphate to pH 5.0), 0.005% Tween-20, pH 5.0. (pH 5.0 is an optimal condition for this enzyme assay) 1536-well assay protocol for the human alpha-glucosidase: (1) Add 2 ul/well of enzyme (4 nM final) (2) Add 23 nL compounds in DMSO solution. The final titration was 0.7 nM to 77 uM. (3) Add 1 ul of substrate (400 uM final) (4) Incubate at room temperature for 20 min. (5) Add 2 ul stop solution (1M NaOH and 1M Glycine mixture, pH 10) (6) Detect the assay plate in a ViewLux plate reader (PerkinElmer) with Ex=365 nm and Em=440nm. Keywords: Alpha-glucosidase, Pompe Disease, pharmacological chaperone, chaperone therapy, high throughput screening, alpha-glucosidase inhibitor, MLSMR, MLSCN, NIH Roadmap, qHTS and NCGC

Point of comparison: `O=S(=O)(c1cccc(C(F)(F)F)c1)N1CCN(c2nc(-c3cccs3)nc3cc(Cl)ccc23)CC1`, max response -7.27%. Against it:
- O=S(=O)(c1ccc2ccccc2c1)N1CCN(c2nc(-c3cccs3)nc3ccccc23)CC1 — higher, -7.23%
- O=S(=O)(c1ccc2ccccc2c1)N1CCN(c2nc(-c3ccccc3)nc3ccccc23)CC1 — higher, -4.15%
- COc1ccc(S(=O)(=O)N2CCN(c3nc(-c4ccccc4)nc4ccccc34)CC2)cc1 — lower, -14.8%
- Cc1ccc(-c2nc(N3CCN(S(=O)(=O)c4ccc(F)cc4)CC3)c3ccc(Cl)cc3n2)cc1 — lower, -14.5%
- O=S(=O)(c1ccc(F)cc1)N1CCN(c2nc(-c3ccccc3)nc3ccccc23)CC1 — higher, -3.53%
- N#Cc1ccccc1S(=O)(=O)N1CCN(c2nc(-c3cccs3)nc3ccccc23)CC1 — higher, -5.04%
- O=S(=O)(c1ccccc1Cl)N1CCN(c2nc(-c3cccs3)nc3ccccc23)CC1 — lower, -12.9%
- COc1ccc(-c2nc(N3CCN(S(=O)(=O)c4ccc(F)cc4)CC3)c3ccccc3n2)cc1 — higher, -2.56%
- O=S(=O)(c1cccc(C(F)(F)F)c1)N1CCN(c2nc(-c3ccccc3)nc3ccccc23)CC1 — lower, -12.7%
- O=S(=O)(c1ccc2c(c1)CCCC2)N1CCN(c2nc(-c3ccccc3)nc3ccccc23)CC1 — lower, -8.51%
- CC(C)(C)c1ccc(S(=O)(=O)N2CCN(c3nc(-c4cccs4)nc4ccccc34)CC2)cc1 — higher, -6.75%
- O=S(=O)(c1ccccc1F)N1CCN(c2nc(-c3cccs3)nc3ccccc23)CC1 — lower, -14.1%
- O=S(=O)(c1ccc(Br)cc1)N1CCN(c2nc(-c3cccs3)nc3ccccc23)CC1 — higher, -4.2%
- CC(=O)c1ccc(S(=O)(=O)N2CCN(c3nc(-c4ccccc4)nc4ccccc34)CC2)cc1 — higher, -3.56%
- O=S(=O)(c1ccc(Cl)cc1)N1CCN(c2nc(-c3ccccc3)nc3ccccc23)CC1 — lower, -10.6%
- COc1ccc(-c2nc(N3CCN(S(=O)(=O)c4ccc(C)cc4)CC3)c3ccccc3n2)cc1 — higher, -0.975%
- O=S(=O)(c1ccc(OC(F)(F)F)cc1)N1CCN(c2nc(-c3cccs3)nc3ccccc23)CC1 — higher, -3.54%
- O=S(=O)(c1ccc(F)cc1)N1CCN(c2nc(-c3ccc(F)cc3)nc3cc(Cl)ccc23)CC1 — higher, -3.75%
- O=[N+]([O-])c1cccc(S(=O)(=O)N2CCN(c3nc(-c4ccccc4)nc4ccccc34)CC2)c1 — higher, -5.2%
- O=S(=O)(c1cccc(C(F)(F)F)c1)N1CCN(c2nc(-c3cccs3)nc3ccccc23)CC1 — higher, -4.78%
- O=S(=O)(c1ccc(Br)cc1)N1CCN(c2nc(-c3ccccc3)nc3ccccc23)CC1 — higher, -1.71%
- O=S(=O)(c1ccccc1Br)N1CCN(c2nc(-c3cccs3)nc3ccccc23)CC1 — higher, -2.87%
- CC(=O)c1ccc(S(=O)(=O)N2CCN(c3nc(-c4cccs4)nc4ccccc34)CC2)cc1 — higher, -5.52%
- N#Cc1ccc(S(=O)(=O)N2CCN(c3nc(-c4cccs4)nc4ccccc34)CC2)cc1 — higher, -5.53%
- O=S(=O)(c1ccc(F)cc1)N1CCN(c2nc(-c3cccc(Br)c3)nc3ccccc23)CC1 — higher, -5.01%
- O=S(=O)(c1ccc(F)cc1)N1CCN(c2nc(-c3cccs3)nc3cc(Cl)ccc23)CC1 — lower, -15.8%
- O=S(=O)(c1ccc2c(c1)CCC2)N1CCN(c2nc(-c3ccccc3)nc3ccccc23)CC1 — lower, -9.75%
- CCOc1ccc(S(=O)(=O)N2CCN(c3nc(-c4ccccc4)nc4ccccc34)CC2)cc1OCC — lower, -7.31%
- O=S(=O)(c1ccccc1C(F)(F)F)N1CCN(c2nc(-c3cccs3)nc3ccccc23)CC1 — higher, -3.11%
- O=S(=O)(c1ccccc1Br)N1CCN(c2nc(-c3ccccc3)nc3ccccc23)CC1 — lower, -18.6%
- O=S(=O)(c1cccc(Cl)c1)N1CCN(c2nc(-c3cccs3)nc3ccccc23)CC1 — lower, -11.5%
- O=S(=O)(c1ccc(F)cc1)N1CCN(c2nc(-c3cccs3)nc3ccccc23)CC1 — lower, -15.5%
- CCOc1ccc(S(=O)(=O)N2CCN(c3nc(-c4ccccc4)nc4ccccc34)CC2)cc1 — lower, -10.9%
- O=S(=O)(c1ccccc1C(F)(F)F)N1CCN(c2nc(-c3ccccc3)nc3ccccc23)CC1 — lower, -7.6%
- O=S(=O)(c1ccc(Cl)cc1)N1CCN(c2nc(-c3ccc(F)cc3)nc3cc(Cl)ccc23)CC1 — higher, -5.47%
- CCOC(=O)c1ccc(S(=O)(=O)N2CCN(c3nc(-c4ccccc4)nc4ccccc34)CC2)cc1 — higher, -5.28%
- O=S(=O)(c1ccc(C(F)(F)F)cc1)N1CCN(c2nc(-c3cccs3)nc3ccccc23)CC1 — lower, -11.2%
- O=S(=O)(c1ccccc1Cl)N1CCN(c2nc(-c3ccccc3)nc3ccccc23)CC1 — higher, -4.34%
- O=S(=O)(c1ccc(Cl)cc1)N1CCN(c2nc(-c3ccc(Cl)cc3)nc3ccccc23)CC1 — higher, 1.68%
